System: not listed separately
Assay: JC-1 mitochondrial potential readout, lung cancer cells – cell-based, A549, JC-1 fluorescence, basal, 24 h, 100 nL, profiling panel (AID 1138);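 further: A549 lung adenocarcinoma cells under basal conditions with no added stimulus; test concentration not given here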
Settings: higher = more signal
`COCCCNC(=O)[C@@]1(c2ccc([N+](=O)[O-])cc2)CC(=O)N(C(C)C)[C@@H]1c1ccc(CO)cc1` gave a z-score of 0.296. With `CN1C(=O)C2C=CC(C(O)c3ccc(I)cc3)N(Nc3ccccc3)C2C1=O` (stereo not drawn) the z-score was 0.255. For `CCOC(=O)C1=C[C@@H](c2ccccc2)N(S(=O)(=O)c2ccc(C)cc2)[C@H]1c1ccccc1`, the z-score was 1.47. `CC1CC/C=C\[C@H]2OC34C=CCN(C(C)(C)C)C(=O)[C@H]3N(C(CO)C(C)C)C(=O)[C@@H]4C2C(=O)O1` (stereo partly drawn) showed a z-score of -0.428. `COC(=O)[C@@]1(Cc2ccc(F)cc2)[C@H]2c3cc(C(=O)N4CCCC4)n(CC4CC4)c3C[C@H]2CN1C(=O)c1ccccc1` gave a z-score of 0.699.

System: Lefty1
Assay: Lefty1 protein binding to printed compounds – biochemical, small-molecule microarray, 635/667 nm fluorescence, primary screen (AID 1139)
Settings: fluorescence 635/667, higher = more signal
Work on `COCCCNC(=O)[C@@H]1c2ccccc2C(=O)N(C2Cc3ccccc3C2)[C@H]1c1ccc(CO)cc1` yielded a composite z-score of 0.278. `COc1ccc([Si](C)(C)[C@H]2[C@H](CCO)O[C@@]3(C(=O)N(Cc4ccccc4)c4ccc(N5CCOC5=O)cc43)[C@@H]2C)cc1` gave a composite z-score of 0.385. For `C[C@@]12COC[C@]13C=C(Br)[C@H](C2)[C@@]1(CO1)C3=O`, the composite z-score was -0.0487. `Nc1cc(Br)ccc1C(=O)O` showed a composite z-score of -0.0916. Work on `COC(=O)[C@@]1(Cc2ccccc2)[C@H]2c3cc(C(=O)N(C)C)n(CCn4cc([N+](=O)[O-])nc4C)c3C[C@H]2CN1C(=O)c1ccccc1` yielded a composite z-score of 0.216. `C=C(/C(=C/C[C@@H](OC(C)=O)c1ccc(CO)o1)c1cc(C(=O)OC)ccc1OC)C(C)C` gave a composite z-score of 0.564. For `CC(C)C(=C=CC[C@H](O)c1cccc(OCCO)c1)CCO`, the composite z-score was 0.67. For `C=CCN1C(=O)[C@]2(O[C@H](CCO)[C@@H]([Si](C)(C)c3ccc(OC)cc3)[C@@H]2C)c2cc(NC(=O)c3ccc(OC)cc3)ccc21`, the composite z-score was 1.03.
